Data: PubChem BioAssay (EPA / NIEHS)
Inconclusive results are not listed. Active and inactive are the calls of the source. The calls were made as follows, unless noted: active = hit-call score of the fitted dose curve at least 0.9, where 1 is the maximum; inactive = score below 0.9.

Assays:
[1] = target: Paired box protein Pax-6 (Homo sapiens) (UniProt P26367); assay: ATG_Pax6_CIS: Attagene CIS-FACTORIAL HepG2 Assay for human Paired Box 6 (PAX6) (AID 2282956); conditions: HepG2 CIS-FACTORIAL PAX6 reporter transcription, RNA readout; actives raise or lower the signal
Outline: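 Fluorescent RT-PCR products separated by capillary electrophoresis report PAX6-linked promoter mRNA in HepG2 cells 24 h post-dose. Curves fitted bidirectionally, DMSO as negative control.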

[2] = ATG_PXRE_CIS: Attagene CIS-FACTORIAL HepG2 Assay for human Pregnane X Receptor Element (PXRE) (AID 2282957); conditions: HepG2 Attagene CIS-FACTORIAL PXRE reporter, mRNA; actives raise or lower the signal
Outline: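 Endogenous transcription factor activity in HepG2 was gauged through induction of reporter mRNA driven by a cis-regulating promoter element, sampled 24 h post-treatment. Activity was fitted in both directions against DMSO negative control.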

[3] = ATG_RORE_CIS: Attagene CIS-FACTORIAL HepG2 Assay for human RAR-related Orphan Receptor Element (RORE) (AID 2282959); conditions: HepG2 Attagene cis-factorial RORE reporter, mRNA; actives raise or lower the signal
Outline: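 Measured here: transcript induction of a cis-regulated reporter in HepG2 cells transiently transfected via FuGene 6. After 24 h, RNA was processed by RT-PCR and fluorescent capillary electrophoresis; DMSO defined baseline activity.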

[4] = ATG_Sox_CIS: Attagene CIS-FACTORIAL HepG2 Assay for human SRY-box transcription factor (SOX) (AID 2282960); conditions: HepG2 Attagene cis-factorial SOX reporter, mRNA; actives raise or lower the signal
Outline: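 Using transiently transfected HepG2 cells, reporter transcription driven by cis elements was assessed 24 h after dosing. Signal was fluorescence of capillary-separated RT-PCR products, with DMSO defining baseline activity.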

[5] = ATG_SREBP_CIS: Attagene CIS-FACTORIAL HepG2 Assay for human Sterol Regulatory Element Binding (SREBP) (AID 2282962); conditions: HepG2 Attagene cis-factorial SREBP reporter, mRNA; actives raise or lower the signal
Outline: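 Endogenous factor activity is measured in HepG2 through multiplexed reporter units under cis-element control. Following a 24 h incubation, reporter transcripts are reverse-transcribed, PCR-amplified and sized by capillary electrophoresis; activity is fitted in both directions relative to DMSO.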

[6] = target: Signal transducer and activator of transcription 3 (Homo sapiens) (UniProt P40763); assay: ATG_STAT3_CIS: Attagene CIS-FACTORIAL HepG2 Assay for human Signal Transducer and Activator of Transcription 3 (STAT3) (AID 2282963); conditions: HepG2, Attagene cis-factorial STAT3 reporter transcription; actives raise or lower the signal
Outline: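 Fluorescence intensity of 6-FAM-labelled reporter fragments, separated by capillary electrophoresis after RT-PCR, gave the signal. Cells were HepG2 transfected with cis-element reporter units and treated 24 h; fitting was bidirectional relative to DMSO.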

[7] = ATG_TA_CIS: Attagene CIS-FACTORIAL HepG2 Assay for human TA Basal Promoter (AID 2282964); conditions: HepG2 Attagene CIS-factorial TA basal promoter reporter; actives raise or lower the signal
Outline: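 HepG2 cells transiently transfected with multiplexed cis-promoter reporter units, dosed 24 h. Reporter mRNA measured by RT-PCR, 6-FAM labelling, HpaI digestion and capillary electrophoresis; bidirectional fit versus DMSO baseline, serving as background control.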

[8] = ATG_TCF_b_cat_CIS: Attagene CIS-FACTORIAL HepG2 Assay for human T-Cell-Factor with beta-catenin (TCF/b-cat) (AID 2282965); conditions: HepG2 TCF/beta-catenin cis-reporter transcription, actives raise or lower the signal
Outline: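 Cells of the HepG2 line carry transiently transfected reporter units whose promoters respond to endogenous factors. Twenty-four hours post-dosing, reporter mRNA induction is measured by fluorescent RT-PCR and capillary electrophoresis, with DMSO as baseline.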

[9] = ATG_TAL_CIS: Attagene CIS-FACTORIAL HepG2 Assay for human TAL Basal Promoter (AID 2282966); conditions: HepG2 Attagene cis-factorial TAL promoter reporter; actives raise or lower the signal;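 also: background control endpoint measuring basal TAL promoter reporter mRNA not a specific factor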
Outline: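 Endogenous transcription-factor activity is sensed in HepG2 cells through transfected cis-promoter reporter constructs. After 24 h dosing, reporter transcripts are quantified by RT-PCR and capillary electrophoresis. Gain or loss of signal is fitted relative to DMSO.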

[10] = ATG_TGFb_CIS: Attagene CIS-FACTORIAL HepG2 Assay for human Transforming Growth Factor (TGF) (AID 2282967); conditions: HepG2 Attagene CIS TGFb reporter, mRNA transcription; actives raise or lower the signal
Outline: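 HepG2 cells transiently transfected with cis-promoter-driven multiplexed reporter units; 24 h compound exposure. Reporter mRNA measured by RT-PCR, 6-FAM labeling, HpaI digestion and capillary electrophoresis; bidirectional fit versus DMSO baseline.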

[11] = ATG_VDRE_CIS: Attagene CIS-FACTORIAL HepG2 Assay for human Vitamin D Receptor Element (VDRE) (AID 2282968); conditions: HepG2 VDRE cis-reporter transcription, actives raise or lower the signal
Outline: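 Compounds were applied for 24 h to HepG2 cells transfected with promoter-regulated reporter units. Total RNA was reverse-transcribed, and reporter amplicons were fluorescently labelled and sized by capillary electrophoresis.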

[12] = target: X-box-binding protein 1 (Homo sapiens) (UniProt P17861); assay: ATG_Xbp1_CIS: Attagene CIS-FACTORIAL HepG2 Assay for human X-box Binding Protein 1 (XBP1) (AID 2282972); conditions: HepG2 XBP1 cis-element reporter, Attagene multiplex; actives raise or lower the signal
Outline: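 Multiplexed cis-reporter readout in transfected HepG2 liver cells. Exposure lasted 24 hours. Activity in either direction was fitted against DMSO as negative control and baseline.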

[13] = target: Estrogen-related receptor gamma (Homo sapiens) (UniProt P62508); assay: ATG_ERRg_TRANS: Attagene TRANS-FACTORIAL HepG2 Assay for human Estrogen-Related Receptor gamma (ERRg) (AID 2282977; active = hit-call score of the fitted dose curve at least 0.9, where 1 is the maximum;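 also: hits increase reporter signal over DMSO so potencies reflect activators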); conditions: HepG2 Attagene TRANS reporter, ERRg transactivation
Outline: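 Induction of reporter transcripts through a chimeric NR-Gal4 protein is quantified in transfected human HepG2 liver cells after 24 h chemical exposure, using RT-PCR with capillary electrophoresis detection and DMSO as baseline.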

[14] = target: Transcription factor Sp1 (Homo sapiens) (UniProt P08047); assay: ATG_Sp1_CIS: Attagene CIS-FACTORIAL HepG2 Assay for human Specificity Protein 1 (Sp1) (AID 2282961); conditions: HepG2 Sp1 cis-reporter transcription, actives raise or lower the signal
Outline: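 After transient transfection of HepG2 cells with cis-promoter reporter units and 24 h chemical treatment, reporter transcripts were quantified by RT-PCR and capillary electrophoresis fluorescence. Gain- and loss-of-signal fitted against DMSO.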

[15] = ATG_M_19_TRANS: Attagene TRANS-FACTORIAL HepG2 Assay for M19 Transcription Factor (Internal Marker) (AID 2282974; active = hit-call score of the fitted dose curve at least 0.9, where 1 is the maximum); conditions: HepG2 Attagene TRANS-FACTORIAL M19 internal marker reporter
Outline: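 Gain-of-signal in reporter mRNA, relative to DMSO, was scored from capillary electrophoresis fluorescence. HepG2 cells carried transiently transfected multiple reporter transcription units and were incubated with test chemicals for 24 h.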

[16] = ATG_GAL4_TRANS: Attagene TRANS-FACTORIAL HepG2 Assay for GAL4 (Internal Marker) (AID 2282976; active = hit-call score of the fitted dose curve at least 0.9, where 1 is the maximum); conditions: HepG2 Attagene TRANS GAL4 internal marker reporter
Outline: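 Fluorescence from capillary electrophoresis of labelled RT-PCR products quantifies reporter mRNA induction after 24 h dosing of HepG2 cells carrying transfected GAL4-UAS reporter transcription units. Vehicle DMSO serves as baseline.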

[17] = target: Estrogen receptor (Homo sapiens) (UniProt P03372); assay: ATG_ERa_TRANS: Attagene TRANS-FACTORIAL HepG2 Assay for human Estrogen Receptor alpha (ERa) (AID 2282970; active = hit-call score of the fitted dose curve at least 0.9, where 1 is the maximum); conditions: HepG2 Attagene TRANS ERa GAL4 reporter, mRNA
Outline: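 Transfected HepG2 cells carrying GAL4-UAS-driven reporter units were dosed for 24 hours. Total RNA was reverse-transcribed, reporter sequences PCR-amplified, FAM-labelled, HpaI-digested and resolved by capillary electrophoresis. Increases over DMSO control defined activity.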

[18] = target: Nuclear receptor subfamily 1 group I member 3 (Homo sapiens) (UniProt Q14994); assay: ATG_CAR_TRANS: Attagene TRANS-FACTORIAL HepG2 Assay for human Constitutive Androstane Receptor (CAR) (AID 2282969; active = hit-call score of the fitted dose curve at least 0.9, where 1 is the maximum;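 also: activators raise reporter mRNA above DMSO so AC50 marks induction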); conditions: HepG2 Attagene TRANS-FACTORIAL CAR reporter
Outline: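 Transiently transfected HepG2, multiplex TRANS reporters (CAR-Gal4 chimera driving GAL4-UAS reporter). 24 h dosing. Readout: reporter transcript by RT-PCR + capillary electrophoresis, fluorescence intensity; positive direction vs DMSO.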

[19] = target: Steroid hormone receptor ERR1 (Homo sapiens) (UniProt P11474); assay: ATG_ERRa_TRANS: Attagene TRANS-FACTORIAL HepG2 Assay for human Estrogen-Related Receptor alpha (ERRa) (AID 2282971; active = hit-call score of the fitted dose curve at least 0.9, where 1 is the maximum); conditions: HepG2 Attagene TRANS reporter, ERRa transactivation
Outline: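 HepG2 cells were transiently transfected with multiple GAL4-UAS reporter units, then dosed with compound for 24 h. Total RNA was reverse-transcribed, reporter cDNA PCR-amplified and fluorescently labelled, and fragments resolved by capillary electrophoresis; induction was compared with DMSO.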

[20] = ATG_PPRE_CIS: Attagene CIS-FACTORIAL HepG2 Assay for human Peroxisome Proliferator-activated Response Element (PPRE) (AID 2282958); conditions: HepG2 PPRE cis-element reporter, Attagene transcription factor profiling; actives raise or lower the signal
Outline: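 After human HepG2 hepatoma cells were transiently transfected with cis-promoter reporter constructs, they were exposed to test chemicals for 24 hours. Reporter RNA was then reverse-transcribed, PCR-amplified, FAM-labeled, HpaI-digested and quantified by capillary electrophoresis.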

Measured: AC50

Paired box protein Pax-6 (Homo sapiens), sequence (P26367 whole entry, looked up): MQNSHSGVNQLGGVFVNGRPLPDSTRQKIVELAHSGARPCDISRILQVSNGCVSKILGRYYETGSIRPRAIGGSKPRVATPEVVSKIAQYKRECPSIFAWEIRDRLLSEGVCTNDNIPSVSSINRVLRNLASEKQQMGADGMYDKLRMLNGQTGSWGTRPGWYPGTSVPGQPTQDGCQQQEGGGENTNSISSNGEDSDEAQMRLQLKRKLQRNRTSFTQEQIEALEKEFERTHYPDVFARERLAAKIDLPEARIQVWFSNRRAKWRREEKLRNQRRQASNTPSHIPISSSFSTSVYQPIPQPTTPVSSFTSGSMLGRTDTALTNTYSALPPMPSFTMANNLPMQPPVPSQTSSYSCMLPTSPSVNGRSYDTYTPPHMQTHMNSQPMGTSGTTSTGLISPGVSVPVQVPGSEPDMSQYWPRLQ
Signal transducer and activator of transcription 3 (Homo sapiens), sequence (P40763 whole entry, looked up, the tested form may be a part): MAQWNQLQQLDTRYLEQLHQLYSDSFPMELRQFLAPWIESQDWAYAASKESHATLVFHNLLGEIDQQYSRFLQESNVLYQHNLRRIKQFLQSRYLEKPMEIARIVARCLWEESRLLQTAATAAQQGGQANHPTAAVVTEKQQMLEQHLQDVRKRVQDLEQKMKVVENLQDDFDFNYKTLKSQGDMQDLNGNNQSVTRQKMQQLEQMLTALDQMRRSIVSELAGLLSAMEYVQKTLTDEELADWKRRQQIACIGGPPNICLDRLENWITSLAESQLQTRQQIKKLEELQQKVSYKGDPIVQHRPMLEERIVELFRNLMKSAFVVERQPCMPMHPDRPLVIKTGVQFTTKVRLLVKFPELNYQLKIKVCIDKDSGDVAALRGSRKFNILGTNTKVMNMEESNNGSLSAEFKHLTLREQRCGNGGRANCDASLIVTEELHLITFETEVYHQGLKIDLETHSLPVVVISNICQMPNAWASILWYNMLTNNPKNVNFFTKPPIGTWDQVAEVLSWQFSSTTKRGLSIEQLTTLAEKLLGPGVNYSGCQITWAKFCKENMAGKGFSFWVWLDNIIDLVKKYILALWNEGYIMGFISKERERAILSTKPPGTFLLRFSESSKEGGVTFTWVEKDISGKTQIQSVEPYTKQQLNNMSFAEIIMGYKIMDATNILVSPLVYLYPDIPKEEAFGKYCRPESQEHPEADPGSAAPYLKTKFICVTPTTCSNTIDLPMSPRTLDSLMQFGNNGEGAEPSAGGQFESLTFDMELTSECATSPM
Estrogen-related receptor gamma (Homo sapiens), sequence (P62508 whole entry, looked up, the tested form may be a part): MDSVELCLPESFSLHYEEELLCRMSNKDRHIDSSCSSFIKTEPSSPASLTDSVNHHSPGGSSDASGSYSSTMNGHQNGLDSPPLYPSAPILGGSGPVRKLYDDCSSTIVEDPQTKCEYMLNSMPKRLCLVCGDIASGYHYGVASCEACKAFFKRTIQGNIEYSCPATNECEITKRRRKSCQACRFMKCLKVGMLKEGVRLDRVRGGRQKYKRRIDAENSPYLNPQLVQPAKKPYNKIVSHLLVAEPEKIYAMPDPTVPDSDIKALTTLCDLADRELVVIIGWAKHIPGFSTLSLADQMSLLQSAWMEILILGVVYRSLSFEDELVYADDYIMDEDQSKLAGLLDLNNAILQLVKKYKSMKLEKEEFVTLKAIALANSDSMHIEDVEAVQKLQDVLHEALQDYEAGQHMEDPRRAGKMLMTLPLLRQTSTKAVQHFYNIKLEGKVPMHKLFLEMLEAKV
Transcription factor Sp1 (Homo sapiens), sequence (P08047 whole entry, looked up): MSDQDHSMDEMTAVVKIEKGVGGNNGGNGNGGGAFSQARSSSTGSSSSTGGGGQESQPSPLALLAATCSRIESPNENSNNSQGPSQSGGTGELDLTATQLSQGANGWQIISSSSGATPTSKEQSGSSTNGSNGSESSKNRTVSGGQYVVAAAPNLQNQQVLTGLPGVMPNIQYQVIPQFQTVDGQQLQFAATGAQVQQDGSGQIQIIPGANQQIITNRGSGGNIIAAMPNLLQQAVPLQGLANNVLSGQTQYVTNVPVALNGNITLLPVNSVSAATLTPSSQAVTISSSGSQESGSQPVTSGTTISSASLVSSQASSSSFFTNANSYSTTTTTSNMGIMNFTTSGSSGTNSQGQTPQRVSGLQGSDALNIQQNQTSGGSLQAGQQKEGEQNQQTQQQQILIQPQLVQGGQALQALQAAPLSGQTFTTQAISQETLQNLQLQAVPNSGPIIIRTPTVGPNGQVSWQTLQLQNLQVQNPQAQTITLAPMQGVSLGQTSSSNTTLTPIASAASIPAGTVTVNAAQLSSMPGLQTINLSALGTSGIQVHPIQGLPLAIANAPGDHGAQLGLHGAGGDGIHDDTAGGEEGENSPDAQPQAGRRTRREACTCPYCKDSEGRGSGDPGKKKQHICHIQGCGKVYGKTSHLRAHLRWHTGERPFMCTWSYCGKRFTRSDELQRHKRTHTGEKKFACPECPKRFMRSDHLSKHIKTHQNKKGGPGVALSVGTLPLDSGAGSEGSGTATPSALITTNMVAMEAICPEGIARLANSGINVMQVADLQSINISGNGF
Nuclear receptor subfamily 1 group I member 3 (Homo sapiens), sequence (Q14994 whole entry, looked up, the tested form may be a part): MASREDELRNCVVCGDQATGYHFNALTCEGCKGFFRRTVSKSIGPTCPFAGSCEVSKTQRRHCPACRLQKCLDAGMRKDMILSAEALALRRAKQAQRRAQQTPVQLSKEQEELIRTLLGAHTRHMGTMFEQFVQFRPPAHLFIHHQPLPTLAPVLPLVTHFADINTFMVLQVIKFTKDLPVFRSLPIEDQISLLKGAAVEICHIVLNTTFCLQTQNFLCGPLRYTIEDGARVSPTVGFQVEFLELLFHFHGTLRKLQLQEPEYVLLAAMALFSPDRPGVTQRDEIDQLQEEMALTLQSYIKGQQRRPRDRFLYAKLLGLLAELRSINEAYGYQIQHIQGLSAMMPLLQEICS
Estrogen receptor (Homo sapiens), sequence (P03372 whole entry, looked up, the tested form may be a part): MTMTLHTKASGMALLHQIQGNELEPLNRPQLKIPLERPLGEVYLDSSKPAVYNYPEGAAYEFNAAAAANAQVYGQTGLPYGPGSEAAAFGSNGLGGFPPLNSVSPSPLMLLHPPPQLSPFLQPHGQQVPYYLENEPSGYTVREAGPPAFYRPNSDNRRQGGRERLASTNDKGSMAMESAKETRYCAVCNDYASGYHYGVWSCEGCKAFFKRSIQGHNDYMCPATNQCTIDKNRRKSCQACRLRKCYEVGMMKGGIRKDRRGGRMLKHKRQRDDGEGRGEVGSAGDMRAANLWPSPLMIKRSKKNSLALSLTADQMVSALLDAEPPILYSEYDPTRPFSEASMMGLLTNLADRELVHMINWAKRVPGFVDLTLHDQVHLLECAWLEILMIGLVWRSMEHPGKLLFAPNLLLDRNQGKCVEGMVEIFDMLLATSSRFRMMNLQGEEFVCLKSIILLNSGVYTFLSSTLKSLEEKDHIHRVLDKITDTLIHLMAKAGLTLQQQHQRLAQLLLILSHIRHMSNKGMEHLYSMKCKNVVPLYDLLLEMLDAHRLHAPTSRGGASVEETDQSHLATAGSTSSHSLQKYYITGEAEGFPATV
X-box-binding protein 1 (Homo sapiens), sequence (P17861 whole entry, looked up): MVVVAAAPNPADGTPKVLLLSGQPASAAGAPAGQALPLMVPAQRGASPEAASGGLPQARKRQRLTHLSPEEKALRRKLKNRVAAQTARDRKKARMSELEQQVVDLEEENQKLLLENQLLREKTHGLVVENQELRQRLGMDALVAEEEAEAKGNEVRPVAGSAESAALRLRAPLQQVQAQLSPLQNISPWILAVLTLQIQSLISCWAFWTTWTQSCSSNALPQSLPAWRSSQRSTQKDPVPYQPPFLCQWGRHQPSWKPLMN
Steroid hormone receptor ERR1 (Homo sapiens), sequence (P11474 whole entry, looked up, the tested form may be a part): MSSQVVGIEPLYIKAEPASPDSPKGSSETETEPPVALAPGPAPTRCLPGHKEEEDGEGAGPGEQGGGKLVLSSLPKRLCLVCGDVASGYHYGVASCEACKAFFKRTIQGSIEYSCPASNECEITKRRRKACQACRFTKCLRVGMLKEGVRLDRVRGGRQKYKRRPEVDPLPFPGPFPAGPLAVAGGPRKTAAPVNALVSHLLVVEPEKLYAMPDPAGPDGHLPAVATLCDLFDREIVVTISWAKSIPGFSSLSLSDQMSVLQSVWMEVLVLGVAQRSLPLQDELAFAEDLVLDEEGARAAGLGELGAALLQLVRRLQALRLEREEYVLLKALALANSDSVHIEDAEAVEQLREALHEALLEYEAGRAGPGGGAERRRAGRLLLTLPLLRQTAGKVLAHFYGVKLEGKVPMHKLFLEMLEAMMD

CC(C#N)(CCC(=O)O)N=NC(C)(C#N)CCC(=O)O (stereo not given)
active: [2] 26.2 µM
not listed: [14] | [15] | [16] | [17] | [18] | [19] | [20]
inactive: all other assays above

C=C(C)C1CCC(C)CC1O (stereo not given)
not listed: [7] | [11] | [13] | [17] | [18] | [19] | [20]
inactive: all other assays above

O=S(=O)(O)NC1CCCCC1
not listed: [3] | [13] | [15] | [16] | [17] | [18] | [19] | [20]
inactive: all other assays above

CCN(CC)CCOC(=O)c1ccc(N)cc1
active: [2] 45.9 µM
not listed: [3] | [17] | [18] | [19] | [20]
inactive: all other assays above

O=C(COc1ccc(Cl)cc1)N1CCN(Cc2ccc3c(c2)OCO3)CC1
active: [1] 57.7 µM | [2] 4.76 µM | [5] 27.1 µM
not listed: [3] | [18] | [19] | [20]
inactive: all other assays above

CC(c1cc2ccccc2s1)N(O)C(N)=O (stereo not given)
not listed: [3] | [13] | [16] | [18] | [19] | [20]
inactive: all other assays above

C=CC(=O)NCOCC(C)C
inactive: [1] | [4] | [14] | [5] | [6] | [7] | [8] | [10] | [12] | [15]
active: [2] 21 µM | [11] 34.3 µM

O=[N+]([O-])c1ccc(C=Cc2ccc([N+](=O)[O-])cc2S(=O)(=O)O)c(S(=O)(=O)O)c1
not listed: [3] | [13] | [16] | [18] | [19] | [20]
inactive: all other assays above

CCCCCCCCCCN
inactive: [1] | [2] | [3] | [4] | [14] | [5] | [7] | [8] | [10] | [12] | [15]

CN(CCOc1ccc(CC2SC(=O)NC2=O)cc1)c1ccccn1 (stereo not given)
active: [2] 6.08 µM | [3] 9.64 µM | [5] 5.58 µM
not listed: [9] | [11] | [13] | [16] | [19] | [20]
inactive: all other assays above

c1ccc(CCCc2ccccn2)cc1
active: [2] 100 µM | [10] 148 µM | [11] 42.9 µM
not listed: [7] | [9] | [15] | [16] | [18] | [20]
inactive: all other assays above

CC(C)(C)C(=O)c1ccccc1
active: [2] 53 µM
not listed: [4] | [13] | [15] | [16] | [18] | [19] | [20]
inactive: all other assays above

CC1(C)[C@H]2CC[C@]1(C)[C@H](O)C2
active: [2] 68.7 µM
not listed: [6] | [11] | [13] | [15] | [17] | [19] | [20]
inactive: all other assays above

CC(CCO)CCc1ccccc1 (stereo not given)
active: [17] 25.2 µM
not listed: [2] | [3] | [13] | [15] | [16] | [18] | [19]
inactive: all other assays above

CC(=O)C(C)=O
not listed: [2] | [6] | [13] | [15] | [16] | [17] | [18] | [19]
inactive: all other assays above

CCOC(=O)c1ccccc1OC
not listed: [2] | [3] | [4] | [14] | [15] | [16] | [17] | [19]
inactive: all other assays above

Clc1ccc(Cl)c(Cl)c1Cl
active: [10] 19.8 µM
not listed: [2] | [3] | [13] | [15] | [17] | [18] | [19]
inactive: all other assays above

Cc1cc(C2(c3cc(C)c(O)cc3C)OS(=O)(=O)c3ccccc32)c(C)cc1O
active: [17] 4.2 µM
not listed: [2] | [3] | [11] | [13] | [14] | [15] | [19] | [20]
inactive: all other assays above

Cc1c(Cl)c(=O)oc2cc(O)ccc12
active: [14] 26.8 µM | [5] 120 µM | [11] 149 µM
not listed: [2] | [4] | [13] | [15] | [17] | [19]
inactive: all other assays above

c1ccc2c(c1)c1cccc3ccc4cccc2c4c31
not listed: [2] | [13] | [16] | [19] | [20]
inactive: all other assays above
